Drawing on PubChem BioAssay, this text covers z-score and composite z-score for eight molecules.

Active and inactive are the calls of the source.

The nature of assay [1]: optical density shifts of acrAB sulA E. coli – strain DRC41, OD650, 48 h, E. coli filamentation inducer project, primary screen (AID 1152).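 Further: E. coli MC1000 strain DRC41 lacking acrAB efflux pump and sulA.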 The settings on record: higher = more signal, called active from +8 up or from −8 down.
A short description of assay [2]: probe aLefty1 binding on compound microarray – biochemical, small-molecule microarray, 635/667 nm fluorescence, primary screen (AID 1153).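 Further: score merges spot fluorescence with signal-to-noise ratio from the scanned slide images.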 The settings on record: higher = more signal.
Assay [3] is described as follows: plasmodial surface anion channel blockers, osmotic lysis – cell-based, P. falciparum Indochina, OD700, 1 h, primary screen (AID 1154). The settings on record: P. falciparum Indochina infected RBC osmotic lysis, higher = more signal, called active from +8 up or from −8 down.
Assay [4] in a line: plasmodial surface anion channel blockers, osmotic lysis – cell-based, P. falciparum Indochina, OD700, 2 h, primary screen (AID 1155).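 Further: lysis reports solute entry through the parasite surface anion channel PSAC.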 The settings on record: P. falciparum Indochina infected erythrocytes, higher = more signal, called active from +8 up or from −8 down.
Assay [5] in a line: changes in parasitized red cell lysis, either direction – P. falciparum Indochina, OD700, 3 h, PSAC antagonist project, primary screen (AID 1156). The settings on record: P. falciparum-infected erythrocytes, osmotic lysis, higher = more signal, called active from +8 up or from −8 down.
Assay [6] can be described thus: plasmodial surface anion channel blockers, osmotic lysis – cell-based, P. falciparum Indochina, OD700, 18 h, primary screen (AID 1157). The settings on record: P. falciparum Indochina infected erythrocytes, osmotic lysis OD700, 18 h; higher = more signal, called active from +8 up or from −8 down.
Assay [7] can be described thus: S6 kinase pathway phospho-S6 level changes – cell-based, A549, cytoblot, luminescence, serum-stimulated, primary screen (AID 1158).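 Further: serum-stimulated A549 lung adenocarcinoma cells; signal is phosphorylated S6 detected by cytoblot immunostaining with HRP secondary.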 The settings on record: 5 h, higher = more signal.
In assay [8] the target is NADPH oxidase 2 (Homo sapiens) (UniProt P04839). The assay can be described thus: compounds shifting NOX2 Amplex Red fluorescence – cell-based, HEK293-NOX2, PMA-stimulated, NOX inhibitor project, primary screen (AID 1159). Further: test concentration not given here. The settings on record: 45 min, higher = more signal, called active from +8 up or from −8 down.
Sequence of NADPH oxidase 2 (Homo sapiens) (P04839 whole entry, looked up): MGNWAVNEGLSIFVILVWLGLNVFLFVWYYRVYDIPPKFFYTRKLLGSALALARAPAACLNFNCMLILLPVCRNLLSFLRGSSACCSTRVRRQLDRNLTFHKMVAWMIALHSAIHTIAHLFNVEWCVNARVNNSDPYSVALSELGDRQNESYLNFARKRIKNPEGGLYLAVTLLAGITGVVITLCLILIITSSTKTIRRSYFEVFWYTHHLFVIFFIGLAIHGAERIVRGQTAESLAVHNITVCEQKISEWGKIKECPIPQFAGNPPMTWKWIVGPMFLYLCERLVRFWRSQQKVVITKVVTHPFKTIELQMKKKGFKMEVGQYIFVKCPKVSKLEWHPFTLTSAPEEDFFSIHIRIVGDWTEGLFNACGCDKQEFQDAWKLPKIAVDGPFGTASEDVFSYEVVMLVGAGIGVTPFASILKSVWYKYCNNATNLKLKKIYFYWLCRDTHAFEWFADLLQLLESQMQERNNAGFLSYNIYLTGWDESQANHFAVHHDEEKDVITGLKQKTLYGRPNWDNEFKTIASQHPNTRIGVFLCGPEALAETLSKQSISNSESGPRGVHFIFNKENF
Assay [9] addresses NADPH oxidase 4 (Homo sapiens) (UniProt Q9NPH5). In words: compounds shifting NOX4 Amplex Red fluorescence – cell-based, HEK293-NOX4, tetracycline-induced, NOX inhibitor project, primary screen (AID 1160). The settings on record: HEK293-NOX4, Amplex Red H2O2 fluorescence, 45 min; higher = more signal, called active from +8 up or from −8 down.
Assay [10] addresses NADPH oxidase 5 (Homo sapiens) (UniProt Q96PH1). The assay can be described thus: compounds shifting NOX5 Amplex Red fluorescence – cell-based, HEK293-NOX5, NOX inhibitor project, primary screen (AID 1161). The settings on record: HEK293-NOX5, ionomycin, 45 min, higher = more signal.
Assay [11] can be described thus: compound effects on lung adenocarcinoma cell viability – A549, calcein-AM fluorescence, 48 h, basal, profiling panel (AID 1162). Further: test concentration not given here. The settings on record: higher = more signal.
The nature of assay [12]: compound effects on differentiated 3T3-L1 adipocyte viability – cell-based, 3T3-L1 adipocytes, calcein-AM fluorescence, 48 h, basal, profiling panel (AID 1163). Further: test concentration not given here. The settings on record: 3T3-L1 adipocytes viability, higher = more signal.
Assay [13] is described as follows: compound effects on hepatocellular carcinoma cell viability – HepG2, calcein-AM fluorescence, 48 h, basal, profiling panel (AID 1164). Further: test concentration not given here. The settings on record: higher = more signal.
Assay [14] in a line: compound effects on multiple myeloma cell viability – MM1S, calcein-AM fluorescence, 48 h, basal, profiling panel (AID 1165).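 Further: viability of MM1S multiple myeloma cells under basal unstimulated conditions; test concentration not given here.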 The settings on record: higher = more signal.
A short description of assay [15]: calcein-AM signal in unstimulated myeloma cells – cell-based, calcein-AM fluorescence, 48 h, PK04 Diversity Set, profiling panel (AID 1166).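 Further: cells grown under basal conditions without added stimulus; test concentration not given here.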 The settings on record: RPMI8226 myeloma viability, higher = more signal.
Assay [16] is described as follows: JC-1 mitochondrial signal, unstimulated HepG2 cells – cell-based, JC-1 fluorescence, 24 h, 100 nL compound, profiling panel (AID 1167). Further: test concentration not given here. The settings on record: HepG2 mitochondrial potential, higher = more signal.
Assay [17] in a line: JC-1 mitochondrial signal, unstimulated adipocytes – cell-based, JC-1 fluorescence, 3T3-L1 adipocytes, 24 h, 100 nL compound, profiling panel (AID 1168). Further: test concentration not given here. The settings on record: JC-1 mitochondrial fluorescence, higher = more signal, called active from +8 up or from −8 down.
Assay [18] in a line: JC-1 mitochondrial signal, unstimulated myeloma cells – cell-based, JC-1 fluorescence, RPMI8226, 24 h, 100 nL compound, profiling panel (AID 1169). Further: test concentration not given here. The settings on record: JC-1 mitochondrial potential fluorescence, higher = more signal.
Assay [19] is described as follows: JC-1 mitochondrial signal, unstimulated MM1S myeloma – cell-based, JC-1 fluorescence, 24 h, 100 nL compound, profiling panel (AID 1170). Further: test concentration not given here. The settings on record: MM1S mitochondrial potential, higher = more signal.
Assay [20] can be described thus: resazurin metabolic signal in A549 cells – cell-based, resazurin fluorescence, 24 h, PK04 Diversity Set, profiling panel (AID 1171). Further: test concentration not given here. The settings on record: A549 viability, higher = more signal, called active from +8 up or from −8 down. (Resazurin is reduced to fluorescent resorufin, in cell work by metabolically active cells.)

Sequence of NADPH oxidase 5 (Homo sapiens) (Q96PH1 whole entry, looked up): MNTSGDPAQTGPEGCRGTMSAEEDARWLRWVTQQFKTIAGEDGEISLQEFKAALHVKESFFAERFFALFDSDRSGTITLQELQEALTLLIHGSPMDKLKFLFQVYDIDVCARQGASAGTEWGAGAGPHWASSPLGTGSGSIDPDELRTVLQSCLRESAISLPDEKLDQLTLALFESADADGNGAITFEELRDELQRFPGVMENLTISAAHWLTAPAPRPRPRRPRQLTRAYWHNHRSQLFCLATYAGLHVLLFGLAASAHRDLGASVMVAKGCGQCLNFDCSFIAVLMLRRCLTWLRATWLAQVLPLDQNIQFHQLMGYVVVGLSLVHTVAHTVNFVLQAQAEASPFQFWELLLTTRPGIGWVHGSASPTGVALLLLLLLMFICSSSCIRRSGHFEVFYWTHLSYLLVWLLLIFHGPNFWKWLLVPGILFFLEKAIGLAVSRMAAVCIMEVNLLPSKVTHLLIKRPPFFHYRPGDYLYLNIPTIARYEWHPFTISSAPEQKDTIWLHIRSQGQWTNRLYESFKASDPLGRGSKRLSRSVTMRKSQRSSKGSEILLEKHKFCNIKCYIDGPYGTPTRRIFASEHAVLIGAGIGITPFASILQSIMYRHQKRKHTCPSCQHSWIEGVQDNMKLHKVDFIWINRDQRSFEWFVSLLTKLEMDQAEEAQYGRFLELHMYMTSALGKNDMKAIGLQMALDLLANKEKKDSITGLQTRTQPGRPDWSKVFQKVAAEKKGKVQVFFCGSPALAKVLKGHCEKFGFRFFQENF
Sequence of NADPH oxidase 4 (Homo sapiens) (Q9NPH5 whole entry, looked up): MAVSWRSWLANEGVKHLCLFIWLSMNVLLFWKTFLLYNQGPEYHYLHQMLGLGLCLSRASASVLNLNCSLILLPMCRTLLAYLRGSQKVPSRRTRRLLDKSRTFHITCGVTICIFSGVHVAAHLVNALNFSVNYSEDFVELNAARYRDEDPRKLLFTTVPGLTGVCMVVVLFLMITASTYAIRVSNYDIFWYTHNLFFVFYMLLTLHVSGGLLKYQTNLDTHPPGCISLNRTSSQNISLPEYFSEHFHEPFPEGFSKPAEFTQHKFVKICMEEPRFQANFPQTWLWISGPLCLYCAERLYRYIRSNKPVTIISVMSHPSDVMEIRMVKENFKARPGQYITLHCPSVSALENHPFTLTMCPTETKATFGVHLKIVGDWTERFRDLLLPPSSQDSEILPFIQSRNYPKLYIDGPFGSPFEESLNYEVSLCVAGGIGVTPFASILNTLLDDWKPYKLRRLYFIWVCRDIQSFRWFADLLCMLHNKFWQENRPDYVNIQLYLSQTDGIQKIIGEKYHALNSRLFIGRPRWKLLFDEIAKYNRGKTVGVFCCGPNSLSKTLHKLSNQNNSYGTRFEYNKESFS

For `C[C@]1(C(=O)NCCN2CCOCC2)c2ccccc2C(=O)N(Cc2ccccc2)[C@H]1c1ccc(CO)cc1`, the z-score in assay [1] is 0.402 (inactive); in assay [3] it was 5.59 (inactive); in assay [4], 0.516 (inactive); in [5], 1.88 (inactive); in assay [6], 0.719 (inactive); in assay [7] it was 0.282. Moreover, the z-score in assay [8] was 0.346 (inactive); in assay [9], -1.61 (inactive); in assay [10], -2.77; in assay [11], 0.665; in assay [12], -0.337; in assay [13], -0.289. For the same molecule, the z-score is 0.763 in [14]; -1.71 in [15]; 1.58 in assay [16]; -0.782 (inactive) in [17]; -0.0116 in [18]; -0.225 in assay [19]. Besides, the z-score in [20] is 0.583 (inactive). This molecule also gave a composite z-score in [2] of -0.0969.

With `C=C(C(=O)CC[C@H](OC(=O)c1ccccc1-c1ccccc1C(=O)O)c1ccc(CO)o1)C(C)C`, the z-score in [1] was -0.748 (inactive); in assay [3] it was 2.22 (inactive); in assay [4], 0.36 (inactive); in assay [5], 1.19 (inactive); in [6], 0.233 (inactive); in assay [7], 0.124. Moreover, the z-score in assay [8] was -0.162 (inactive); in assay [9], -0.621 (inactive); in assay [10], -0.867; in assay [11], -0.473; in [12], -0.284; in assay [13] it was -0.396. The z-score is -0.263 in [14]; 0.0025 in assay [15]; -0.906 in assay [16]; -0.244 (inactive) in assay [17]; 0.374 in assay [18]; 0.668 in assay [19]. Moreover, the z-score in assay [20] is 0.529 (inactive). For the same molecule, the composite z-score in assay [2] turned out to be 0.0026.

Consider `C=CCN1C(=O)[C@@]2(O[C@@H](CCn3cc([C@H](O)c4ccccc4)nn3)[C@H]([Si](C)(C)c3ccc(OC)cc3)[C@H]2C)c2cc(N3CCOC3=O)ccc21`, for which the z-score in [1] was 1.77 (inactive); in [3] it was 6.55 (inactive); in [4], 0.569 (inactive); in assay [5] it was -0.0434 (inactive); in assay [6], -0.233 (inactive); in assay [7], 1.67. Also, the z-score is -0.379 (inactive) in [8]; 1.18 (inactive) in [9]; -1.67 in [10]; -0.873 in assay [11]; 3.06 in [12]; -1.2 in assay [13]. The z-score is -1.81 in [14]; -1.93 in [15]; 1.09 in [16]; 1.92 (inactive) in [17]; -0.376 in [18]; 0.753 in [19]. The z-score in assay [20] is -1.97 (inactive). For the same molecule, the composite z-score in assay [2] is -0.139.

Regarding `CC(C)(C)OC(=O)CC[C@@]1(C(=O)NCc2ccccc2)N=C(c2ccc(OCCCO)cc2)O[C@@H]1c1ccccc1`, the z-score in assay [1] was 1.9 (inactive); in [3] it was 23.9 (active); in [4], 11.3 (active); in [5] it was 1.61 (inactive); in assay [6] it was 1.7 (inactive); in assay [7], 3.43. For the same molecule, the z-score in assay [8] was -1.25 (inactive); in assay [9] it was 0.596 (inactive); in [10] it was -0.58; in [11] it was -0.595; in assay [12], 1.16; in assay [13], -0.907. The z-score was -2.37 in assay [14]; -3.23 in assay [15]; 1.9 in [16]; 4.19 (inactive) in assay [17]; -0.791 in assay [18]; -0.552 in [19]. For the same molecule, in [20], the z-score is -2.88 (inactive). In assay [2], this molecule displayed a composite z-score of 0.736.

As to `O=C1O[C@H](c2ccccc2)[C@H](c2ccccc2)N2[C@H]1[C@@H](C(=O)Nc1nc3ccccc3s1)[C@]1(C(=O)Nc3ccc(C#CC4(O)CCCCCC4)cc31)[C@H]2c1ccc(O)cc1`, the z-score in assay [1] is -1.07 (inactive); in assay [3] it was 0.797 (inactive); in [4], 1.57 (inactive); in [5] it was 0.315 (inactive); in [6], 1.38 (inactive); in assay [7], -0.0907. For the same molecule, the z-score in [8] is 1.03 (inactive); in assay [9] it was -0.14 (inactive); in assay [10], 0.842; in assay [11], -0.0457; in [12], 0.6; in [13], -0.0827. In addition, the z-score in [14] is -2.98; in assay [15], -4.08; in [16], -3.62; in assay [17], -2.4 (inactive); in assay [18], -1.14; in assay [19] it was -0.676. The z-score in assay [20] is -0.318 (inactive). Also, in assay [2], the composite z-score was found to be 0.308.

`CC(C)CNC(=O)[C@@]1(C)c2ccccc2C(=O)N(Cc2ccc(OC(F)(F)F)cc2)[C@H]1c1ccc(CO)cc1`: the z-score in assay [1] is 1.28 (inactive); in assay [3], 2.97 (inactive); in assay [4] it was 0.251 (inactive); in assay [5], 1.09 (inactive); in assay [6] it was -0.0139 (inactive); in [7], 0.181. The z-score in assay [8] was -0.201 (inactive); in assay [9], 0.775 (inactive); in assay [10] it was 1.01; in assay [11], 1.69; in assay [12], 1.68; in assay [13] it was 0.65. Also, the z-score in assay [14] was -0.249; in assay [15], -0.358; in assay [16] it was 3.03; in [17], -0.481 (inactive); in assay [18], 0.862; in assay [19] it was 1.38. The z-score in assay [20] was 1.32 (inactive). The composite z-score in [2] was determined as 0.152.

As for `C=CCOC(=O)[C@@H]1[C@H]2C(=O)O[C@H](c3ccccc3)[C@H](c3ccccc3)N2[C@H](c2ccc(OCCOC(=O)[C@H]3C[C@H]4C(=O)N5CCC[C@H]5C(=O)N4[C@H]3c3ccc(O)cc3)cc2)[C@@]12C(=O)Nc1ccccc12`, the z-score is 2.34 (inactive) in assay [1]; 3.21 (inactive) in [3]; 0.288 (inactive) in assay [4]; -2.79 (inactive) in assay [5]; -1.39 (inactive) in assay [6]; 0.557 in [7]. The z-score is 1.56 (inactive) in assay [8]; 0.0128 (inactive) in [9]; 2.16 in assay [10]; 0.17 in assay [11]; 1.25 in assay [12]; -1.06 in [13]. The z-score is -0.222 in assay [14]; -0.931 in [15]; -1.16 in assay [16]; 0.597 (inactive) in assay [17]; -0.674 in [18]; -0.393 in assay [19]. The z-score in assay [20] was -0.0653 (inactive). Further, the composite z-score in assay [2] stood at 0.244.

For `[N-]=[N+]=NCc1ccccc1[C@H]1OC(c2ccc(OCCCO)cc2)=N[C@@]1(Cc1ccccc1N=[N+]=[N-])C(=O)NCc1ccccc1`, the z-score in assay [1] is -0.258 (inactive); in assay [3], 28.3 (active); in assay [4] it was 20.5 (active); in assay [5] it was 1.96 (inactive); in assay [6] it was 1.99 (inactive); in assay [7], -0.0679. The z-score in assay [8] was -0.627 (inactive); in assay [9], 0.522 (inactive); in [10] it was -0.56; in assay [11], -0.741; in [12], 0.236; in [13], -0.946. The z-score is -2.4 in [14]; -3.8 in assay [15]; 0.37 in assay [16]; -0.296 (inactive) in [17]; -1.02 in assay [18]; -1.38 in assay [19]. Besides, the z-score in assay [20] is 0.0642 (inactive). The same molecule returned a composite z-score in assay [2] of 0.195.
